Assay results reported in paper PMC5540273 (PLoS ONE, 2017).

Test system: PRKD3
Settings: concentration: 1 μM,replicates: in singlicate; n = 1
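Note: KINOMEscan kinase panel screen.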

| SMILES | %Inh [%] |
| --- | --- |
| O=C(Nc1ccccc1)c1cccc(Oc2ccc3nccn3n2)c1 | 1 |
| Cc1ccc(CC(=O)N2CCc3cc(-c4cn(C)c5ncnc(N)c45)ccc32)cc1 [GSK2634758] | 0 |
| COC(=O)c1cccc(NC(=O)NC2CCN(c3ccnc(NCc4ccc(F)cc4)n3)CC2)c1 [GSK1379860] | 25 |
| Cc1n[nH]c2cc(Nc3ccnc(Nc4cccc(CN5CCOCC5)c4)n3)ccc12 [GW682569] | 18 |
| CCN1CCN(CCCC(=O)Nc2n[nH]c3nc(-c4ccc(O)cc4)c(Br)cc23)CC1 [SB-731579] | 0 |
| COc1ccc(Nc2nccc(N3CCC(NC(=O)c4cccc(C#N)c4)C3)n2)cc1 (stereo not shown) [GSK1379730] | 0 |
| C[C@@H](Oc1cc(-n2cnc3cc(-c4ccncc4)ccc32)sc1C(N)=O)c1ccccc1Cl [GSK479719] | 16 |
| Cc1nnc(-c2ccc3occ(-c4ccc(S(C)=O)cc4)c3n2)o1 (stereo not shown) | 0 |
| Cn1cc(-c2cccc3c(N)c(C(N)=O)nnc23)cn1 | 21 |
| Cl.Nc1n[nH]c2cc(-c3ccccn3)ccc12 [GSK2189892] | 0 |
| COc1cccc(CNC(=O)NC2CCN(c3ccnc(Nc4cc(OC)c(OC)c(OC)c4)n3)C2)c1 (stereo not shown) [GSK1379765] | 0 |
| Cc1ccc(C(=O)Nc2ccc(Oc3ccc4nc(NC(=O)C5CC5)cn4c3)c(F)c2)c(=O)n1-c1ccccc1 | 0 |
| Cc1cccc2c(-c3ccncc3)c(-c3ccc(F)cc3)nn12.Cl [GW461487] | 0 |
| C[C@@H](Oc1cc(-n2cnc3ccc(-c4ccncc4)cc32)sc1C(N)=O)c1ccccc1Cl [GSK483724] | 27 |
| CNC(=O)c1ccccc1Nc1nc(Nc2cccc(CS(C)(=O)=O)c2)ncc1C.O=CO [GSK1520489] | 13 |
| COc1cc2c(Nc3ccc(NC(=O)c4ccccc4)cc3)ncnc2cc1OCCCN1CCOCC1 [GSK301329] | 0 |
| O=C(Nc1ccc(Oc2ccc3nc(NC(=O)C4CC4)cn3n2)c(F)c1)c1cccn(-c2ccccc2)c1=O | 0 |
| COc1cc(Nc2nccc(N3CCC(NC(=O)c4cccc(C#N)c4)C3)n2)cc(OC)c1OC (stereo not shown) [GSK1379751] | 0 |
| CC(C)S(=O)(=O)N1CCN(Cc2ccc3c(c2)nc(NC(=O)c2ccsc2)n3C[C@H](O)c2ccccc2)CC1 [GW635815] | 0 |

| SMILES | %Inh [%] |
| --- | --- |
| Cn1ccc2ncnc(Oc3ccc(NC(=O)Nc4cccc(C(F)(F)F)c4)c(F)c3)c21 | 0 |
| Cc1ccc2c(-c3ccnc(Nc4ccc(C(F)(F)F)cc4)n3)cnn2n1 [GW819776] | 0 |
| C[C@@H]1CNc2c(sc3ccc4nc(-c5ccncc5)ccc4c23)C(=O)N1 | 34 |
| Cn1ccc2ncnc(Oc3ccc(NC(=O)Nc4cccc(C(F)(F)F)c4)c(Cl)c3)c21 | 9 |
| COc1cccc(OC)c1C(=O)Nc1cccc(-c2nn3ccccc3c2-c2ccnc(Nc3cccc(F)c3)n2)c1 [GSK361065] | 2 |
| CN1CCN(CCCNc2nccc(-c3c(-c4ccc(F)cc4)nn4cc(C(N)=O)ccc34)n2)CC1 [GW622475] | 89 |
| CCCC(=O)Nc1n[nH]c2ncccc12 [SB-601436] | 0 |
| Cn1ccc2ncnc(Oc3ccc(NC(=O)Nc4cc(C(C)(C)C)on4)c(Cl)c3)c21 | 0 |
| Cl.c1ccc(Oc2ccc(Nc3ccnc4cc(-c5ccc(CN6CCNCC6)o5)ccc34)cc2)nc1 [GW567142] | 19 |
| CC(=O)Nc1ccc(-c2cc3ncnc(SCC(=O)O)c3s2)cc1 | 7 |
| Cc1ccc(Nc2ccnc(Nc3ccc4c(c3)CS(=O)(=O)C4)n2)cc1O.Cl [GW579362] | 87 |
| COc1cccc(C2=C(Nc3cccc(Cl)c3)C(=O)NC2=O)c1 [SB-341556] | 6 |
| OCCn1cc(-c2cnc3nnn(Cc4ccc5ncccc5c4)c3n2)cn1 | 0 |
| Cn1ccc2ncnc(Oc3ccc(NC(=O)Nc4cncc(C(F)(F)F)c4)c(Cl)c3)c21 | 0 |
| CN(c1cccc(CNc2nc(Nc3ccc4c(c3)CC(=O)N4)ncc2C(F)(F)F)c1)S(C)(=O)=O | 28 |
| Cl.Cl.NC[C@H](CC1CCCCC1)NC(=O)c1ccc(-c2ccnc3[nH]ccc23)s1 [GSK1581428] | 96.2 |
| N#Cc1cccc(C(=O)NC2CCN(c3ccnc(Nc4ccc(F)cc4)n3)C2)c1 (stereo not shown) [GSK1379708] | 0 |
| c1ccc(Oc2ccc(Nc3ccnc4ccc(-c5ccccn5)cc34)cc2)cc1 [GW407034] | 33 |
